This is a sample that favours compounds with a hit; in the whole collection about 19% have one here.
HT1080 IDH1KD tx – toxicity to HT-1080 IDH1 knockdown cells (counter line). hit rate 2% among 360,000. Potency, µM (highest dose often 46.1 µM), inactives show at the top dose activity, negative = toxicity, hits mostly cytotoxic. AID 686971. HT-1080 IDH1 knockdown viability, ATP luminescence, 48 h;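 further: 0% = DMSO wells and -100% = cell-free medium wells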
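In this qHTS, HT-1080 cells depleted of IDH1 are exposed for 48 h at 37 °C to compound titrations. Toxicity is scored from CellTiter-Glo luminescence, with DMSO as full viability and medium alone as none.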
KB-V1 cytotox – kills drug-selected multidrug resistant KB-V1 cells; hit rate 3.4% among 400,000; Potency, µM (doses to about 46.1 µM), actives largely listed as cytotoxic; AID 1347076; KB-V1 MDR cells viability, CellTiter-Glo, 72 h; further: nearly all actives have a fitted effect of over 60% in size
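qHTS viability screen in drug-selected KB-V1 MDR cells: 72 h compound treatment at 37 degrees C, ATP luminescence end point.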
DT40 TDP1 CPT – growth inhibition of DT40 Tdp1-/-;hTDP1 cells with camptothecin (screen for TDP1 inhibitors); chicken DT40 Tdp1-/-;hTDP1 cells + 20 nM CPT, ATP luminescence, 48 h; Potency, µM (doses to about 46.2 µM), inactives show at the highest dose activity change, negative = growth inhibition, actives largely listed as inhibitors; hit rate 12% among 420,000; AID 686979; further: nearly all actives have a fitted effect of over 55% in size
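Chicken DT40 Tdp1-/- cells stably complemented with human TDP1 were seeded at 400 cells/well in medium containing 20 nM camptothecin, exposed to pin-transferred compounds, and grown at 37 °C for at least 48 hr. Viability was read as ATP luminescence.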
TDP1 cell noCPT – qHTS for Inhibitors of human tyrosyl-DNA phosphodiesterase 1 (TDP1): qHTS in cells in absence of CPT; DT40 Tdp1-/- hTDP1 cells, no CPT, ATP luminescence, 48 h; Potency, µM (highest dose often 46.2 µM), for the others: top-dose activity change, negative = growth inhibition, usual class: inhibitors; hit rate 15% among 420,000; further: nearly all actives have a fitted effect of over 55% in size
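Chicken DT40 Tdp1-/- cells complemented with human TDP1, screened without camptothecin (DMSO vehicle only), 400 cells/well. Compounds pin-transferred, cells incubated at 37 °C for at least 48 hr. Growth read as ATP-dependent luminescence (CellTiter-Glo, 30 min at RT).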
KB-3-1 cytotox – KB-3-1 parental cell cytotoxicity; KB-3-1 viability, CellTiter-Glo ATP luminescence, 72 h; Potency, µM (top dose mostly 46.1 µM), most hits filed as cytotoxic; hit rate 1.4% among 400,000; AID 1347075; further: nearly all actives have a fitted effect of over 60% in size
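Viability of parental KB-3-1 cells, measured by CellTiter-Glo luminescence, followed a 72 h incubation at 37 °C with pinned compounds in phenol-red-free DMEM containing 10% FBS.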
HT1080-NT tox – kills 2HG-producing HT-1080-NT fibrosarcoma cells; HT-1080-NT fibrosarcoma viability, CellTiter-Glo ATP luminescence, 48 h; Potency, µM (doses to about 46.1 µM), without a hit: at the top dose activity, negative = less viability, hits mostly cytotoxic; hit rate 1.6% among 360,000;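 further: NT is the 2HG producing partner of a matched IDH1 knockdown line; 0% = DMSO-treated cells and -100% = media-only wells without cells; nearly all actives have a fitted effect of over 55% in size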
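Viability by CellTiter-Glo luminescence after 48 h compound exposure at 37C of HT-1080-NT cells (750/well, RPMI, 5% FBS). % activity scaled between DMSO wells and medium-only wells, then curve-fitted and categorized by curve class.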
Active calls of the source: *; i = inactive; ? = inconclusive; · = no result given; ! = not active in a repeat; [ ] = dose if it differs, or a comment. The call rests on the fitted dose curve; in most records, active means well fitted curve in the direction sought with a large enough effect; inconclusive means small, poorly fitted or top-dose-only effect, or another doubt; inactive means no such curve, though single readings can be large; an effect the other way counts as inactive or inconclusive. Unless noted, on the % scale 0 is the no-effect control and ±100 the full control effect; potency means the concentration at half of the fitted maximal effect.

SMILES | HT1080 IDH1KD tx | KB-V1 cytotox | DT40 TDP1 CPT | TDP1 cell noCPT | KB-3-1 cytotox | HT1080-NT tox
Cc1ccc(S(=O)(=O)Nc2ccc3c(c2)CC(=O)N([C@H](C)CO)C[C@H](C)[C@H](CN(C)Cc2ccc4c(c2)OCO4)O3)cc1 | -24% | i | 21µM* | 18µM* | ? | -11%
COc1cccc(C(=O)c2ccccc2C(=O)O)c1 | 19% | i | -4% | 9% | i | 24%
CCN(CC)CCOC(=O)c1ccc(NC(=O)c2cn(-c3ccccc3)nc2-c2cccs2)cc1 | ? | i | ? | 21µM* | i | 21µM*
O=C(Nc1nc2n(n1)C(c1ccc(F)cc1)C=C(c1ccc(Cl)cc1)N2)c1ccc([N+](=O)[O-])cc1 (configuration not stated) | · | i | 5.8µM* | 5.2µM* | ? | ·
CC(C)NC(=S)N/N=C1\CCCCC1C1CCCCC1 (configuration not stated) | -8% | ? | 5.8µM* | 2.9µM* | ? | 4%
Cc1noc(C)c1-c1ccc(C(=O)NC2CCCCC2)c2occc12 | -16% | i | 16µM* | 15µM* | i | 8%
Cc1cc(C)n2nc(SCc3nnc(-c4ccccc4Br)o3)nc2n1 | 4% | 13µM* | -2% | ? | i | 0%
COC(=O)[C@]12CCCCC=C1N(Cc1ccccc1)C(=O)[C@H](CC(=O)NCC1CCCCC1)C2 | 8% | ? | 16µM* | ? | i | 3%
O=C1[C@H](Cc2ccccc2)NCCCC[C@@H](c2ccc(Cl)cc2)N1Cc1ccccc1 | ? | 23µM*! | 18µM* | 13µM* | ? | ?
Fc1ccc(NC(=S)Nc2cccc3cnccc23)cc1 | -24% | ? | 6% | -9% | ? | -23%
CC1OC2(C)OC(=N)C1(C#N)C(C#N)(C#N)C2c1ccccc1 (configuration not stated) | 4% | i | -23% | ? | i | -4%
Cc1ccc(C)c(NC(=O)COc2coc(CN3CCc4ccccc43)cc2=O)c1 | -3% | ? | -84% | 12µM* | i | -1%
CC(=O)c1ccc(S(=O)(=O)N(C)CCCC(=O)N(C)Cc2c(F)cccc2Cl)cc1 | 7% | i | ? | ? | i | 17%
COc1cccc2c1OC1(C)CC2NC(=O)N1c1cccc(C(=O)N2CCN(c3ccccc3)CC2)c1 (configuration not stated) | -11% | i | ? | ? | i | -13%
Cc1cc(=O)[nH]c(SCc2nnc(-c3ccccc3)o2)n1 | 27% | i | -11% | -13% | i | 11%
COc1cc(OC)c(NC(=O)c2oc3ccc4c(c3c2C)C(=O)CC(C)(C)O4)cc1Cl | · | i | 0% | -6% | i | ·
COc1ccc(NC(=S)NCc2ccccc2)c(OC)c1 | 10% | i | 3% | ? | i | 19%
O=C(CCCCCn1c(=S)[nH]c2cc3c(cc2c1=O)OCO3)N1CCN(C(=O)c2ccco2)CC1 | -3% | i | -23% | -29% | i | -24%
CCOc1ccc(C(=O)Nc2ccccc2N2CCCC2)cc1 | -12% | ? | ? | ? | 23µM* | -3%
O=C(NC(=S)Nc1cccc(CO)c1)c1ccc(-c2ccccc2)cc1 | -20% | i | 23µM* | 13µM* | i | -22%
COc1ccc(CNc2ncnc3ccc(-c4ccccc4CN(C)C)cc23)c(OC)c1 | · | · | 21µM* | 10µM* | · | ·
COc1cccc(NC(=O)C2CCCN(S(=O)(=O)c3cccc4nsnc34)C2)c1 (configuration not stated) | -3% | ? | ? | 16µM* | i | -8%
COc1ccc(C(=O)NCCC(=O)N2CCC3(CC2)NCCc2[nH]cnc23)cc1 | -1% | i | ? | -25% | i | 27%
Cc1ccc(/C=C/c2nc3ccccc3[nH]2)o1 | ? | ? | 23µM* | 16µM* | i | ?
COc1cc(CCN(C(=O)c2cc3ccccc3[nH]2)C(c2ccccn2)c2nc3ccccc3[nH]2)cc(OC)c1 (configuration not stated) | ? | i | ? | ? | i | -1%
SMILES | HT1080 IDH1KD tx | KB-V1 cytotox | DT40 TDP1 CPT | TDP1 cell noCPT | KB-3-1 cytotox | HT1080-NT tox
Cc1cccc(NC(=O)CCN2CCN(C/C=C/c3ccccc3)CC2)c1 | -29% | i | ? | 21µM* | i | -8%
CC(C)N1CCC(N2CCN(Cc3ccc(-c4ccccc4Cl)o3)CC2CCO)CC1 (configuration not stated) | -13% | i | ? | ? | i | ?
O=c1c2cn[nH]c2nc(SCc2cccc(Br)c2)n1-c1ccc(Cl)cc1 | · | i | ? | ? | i | ·
Cc1c(COc2ccc3ccccc3c2)nnn1CC(=O)NS(=O)(=O)c1ccccc1C(F)(F)F | 16% | i | 0% | 24% | i | 13%
CCCCN(C(=O)c1ccc(S(=O)(=O)N2CCCC2)cc1)C1CCS(=O)(=O)C1 (configuration not stated) | 0% | i | 7% | 9% | i | -3%
COc1cc2sc(-c3ccccc3OC)c(-c3ccc(OCCN4CCOCC4)cc3)c2cc1OC | ? | i | ? | ? | i | ?
Cc1noc(NS(=O)(=O)c2cccc3c(N(C)C)cccc23)c1C | · | · | 0% | -10% | · | ·
COc1ccc(OCC(=O)Nc2ccccc2N2CCN(C)CC2)cc1 | -2% | i | -12% | -22% | i | -8%
O=C(NCc1csc(-c2cccs2)n1)Nc1ccc(F)cc1F | -2% | i | ? | 12µM* | i | -10%
COc1ccccc1C1CC(=O)NC(C)=C1C(=O)OC1CCCCCC1 (configuration not stated) | · | i | 21µM* | 13µM* | i | ·
CCn1cc(C(=O)OCC(=O)Nc2cccc(Cl)c2C)c(=O)c2ccc(C)nc21 | · | i | -5% | -11% | i | ·
COc1ccc(C(NC(=O)c2cc(OC)ccc2OC)c2ccccc2)cc1 (configuration not stated) | ? | 8.2µM* | -26% | ? | ? | ?
COc1ccc2c(c1)c1nc3ccccc3nc1n2CCn1c(=O)oc2ccccc21 | -7% | i | ? | ? | i | -12%
O=C1[C@H](Cc2ccccc2)NCC=CC[C@H](c2ccc(Cl)cc2)N1Cc1ccccc1 | -22% | ? | ? | ? | i | -17%
Cc1ccc(NC(=S)NCc2ccc3[nH]c4c(c3c2)CCCC4)cc1 | -21% | i | ? | 13µM* | i | -5%
CCCCN(CCCC)S(=O)(=O)c1ccc2oc(C(=O)N3CCOCC3)c(C)c2c1 | -24% | 4.6µM* | ? | ? | i | 2%
COc1cccc(-c2ccc3ncnc(N4CCN(C)CC4)c3c2)c1 | · | · | 13µM* | 23µM* | · | ·

Source: PubChem BioAssay (National Center for Advancing Translational Sciences (NCATS))
